According to PubChem BioAssay (Tox21):
Where “and” joins values, the source holds several entries; their conditions need not be identical. Equal entries are not always repeated. Inconclusive results are not listed. Entries that show only a call come without a potency. Some structures have more than one record in an assay (separate samples or runs), and their calls can disagree. Calls of active or inactive are those of the source. The call rests on the fitted dose curve.

Assay: Nuclear factor erythroid 2-related factor 2/antioxidant responsive element (Nrf2/ARE) small molecule agonists: luciferase reporter gene qHTS assay in human keratinocytes (AID 1919969); further: nearly all actives have a fitted effect of over 35% in size
Details: KeratinoSens HaCaT ARE-luciferase, luminescence, 24 h; series mostly up to 92.4 µM
Potency means the concentration at half of the fitted maximal effect.

Row | Compound | Potency
1 | O=Cc1ccc(CO)o1 | inactive
2 | COc1cc([C@@H]2c3cc4c(cc3[C@H](O)[C@H]3COC(=O)[C@H]23)OCO4)cc(OC)c1OC | 54.4 nM (active) and 53.1 nM (active)
3 | Oc1ccc(Cl)cc1Cc1cc(Cl)ccc1O | inactive and 33.5 µM (active)
4 | c1ccc2[nH]cnc2c1 | inactive
5 | COCc1c(C(C)C)nc(C(C)C)c(/C=C/[C@@H](O)C[C@@H](O)CC(=O)O)c1-c1ccc(F)cc1 | inactive
6 | c1ccc2[nH]c(-c3cscn3)nc2c1 | 27.3 µM (active) and 6.68 µM (active)
7 | CC(=O)Nc1c(I)c(NC(C)=O)c(I)c(C(=O)O)c1I | inactive
8 | Oc1ccc2ccccc2c1N=Nc1ccccc1 | 30.6 µM (active) and 21.7 µM (active)
9 | C=C(CC(=O)O)C(=O)O | inactive
10 | CC(C)NCC(O)c1ccc(O)c(O)c1 (stereo not drawn) | inactive
11 | C=C(C)C(=O)OCCC[Si](OC)(OC)OC | inactive
12 | CC(=O)C(=O)O | inactive
13 | CC1=C(C)S(=O)(=O)CCS1(=O)=O | 6.73 µM (active) and 8.63 µM (active)
14 | C=C(C)CC(C)(C)C | inactive
15 | CC(C)=CCl | inactive
16 | C=C(C#N)C(=O)OCC | inactive and 68.6 µM (active)
17 | CCCCCCCCCCCC[N+](C)(C)Cc1ccccc1 | inactive
18 | CCCCCCCCC(=O)O | inactive
19 | Cc1ccc(C(=O)O)o1 | inactive
20 | C=C[C@@]1(C)CC(=O)[C@]2(O)[C@@]3(C)[C@@H](O)CCC(C)(C)[C@@H]3[C@H](O)[C@H](OC(C)=O)[C@@]2(C)O1 | inactive
21 | CC(=O)O[C@]1(C(C)=O)CC[C@H]2[C@@H]3C[C@H](C)C4=CC(=O)CC[C@]4(C)[C@H]3CC[C@@]21C | inactive

Row | Compound | Potency
22 | COCCCN | inactive
23 | CCc1ccc(CCOc2ccc(CC3SC(=O)NC3=O)cc2)nc1 (stereo not drawn) | 27.3 µM (active) and inactive
24 | CCCCCCOC(C)=O | inactive
25 | Nc1nc2ncc(CNc3ccc(C(=O)N[C@@H](CCC(=O)O)C(=O)O)cc3)nc2c(=O)[nH]1 | inactive
26 | CCCCOCCOCCSC#N | inactive
27 | CCO[Si](CCC#N)(OCC)OCC | inactive
28 | CCO[Si](CCCNC(N)=O)(OCC)OCC | inactive
29 | COCCc1ccc(OCC(O)CNC(C)C)cc1 (stereo not drawn) | inactive
30 | CC(=O)OCC(COC(C)=O)OC(C)=O | inactive
31 | FC(F)(F)c1ccc(Cl)c(Cl)c1 | inactive
32 | O=C(O)CS | inactive and 61.6 µM (active)
33 | CC(O)CO (stereo not drawn) | inactive
34 | Clc1ccc(Sc2cc(Cl)c(Cl)cc2Cl)cc1 | inactive
35 | NC(N)=S | inactive
36 | CC(=O)OCC(=O)[C@@]12N=C(C)O[C@@H]1C[C@H]1[C@@H]3CCC4=CC(=O)C=C[C@]4(C)[C@H]3[C@@H](O)C[C@@]12C | inactive
37 | Cc1cccc2ccccc12 | inactive
38 | O=C1OC2(c3ccccc31)c1cc(I)c(O)c(I)c1Oc1c2cc(I)c(O)c1I | inactive and 33.1 µM (active)
39 | c1ccc2c(c1)Cc1ccccc1-2 | inactive
40 | Cc1occc(=O)c1O | inactive
41 | Nc1ncn([C@@H]2O[C@H](CO)[C@@H](O)[C@H]2O)c(=O)n1 | 30.6 µM (active) and 7.5 µM (active)
42 | C=C(C)C(=O)OCCCCCC | inactive

Row | Compound | Potency
43 | CC1(C)S[C@@H]2[C@H](NC(=O)[C@H](N)c3ccccc3)C(=O)N2[C@H]1C(=O)O | inactive
44 | O=C(OCc1ccccc1)c1ccc(O)cc1 | 68.6 µM (active) and 13.3 µM (active)
45 | Cc1ncc([N+](=O)[O-])n1CCO | inactive
46 | CC(=O)Oc1ccc(C(c2ccc(OC(C)=O)cc2)c2ccccn2)cc1 | 121 nM (active) and 841 nM (active)
47 | C[Si](O[Si](C)(C)C)O[Si](C)(C)C | inactive
48 | CC(=O)Oc1ccc(C)cc1 | inactive
49 | CCOC(=O)C(C#N)=C(c1ccccc1)c1ccccc1 | inactive
50 | CC(O)COc1ccccc1 (stereo not drawn) | inactive
51 | Clc1ccccn1 | inactive
52 | CCCC(CCC)C(=O)O | inactive
53 | O=C1CCC(N2C(=O)c3ccccc3C2=O)C(=O)N1 (stereo not drawn) | inactive
54 | CCCC(O)C(CC)CO (stereo not drawn) | inactive
55 | CC1=CC(C)(C)Nc2ccccc21 | inactive
56 | CCn1c2ccccc2c2cc(N)ccc21 | inactive
57 | CC(=O)Nc1cccc(O)c1 | inactive
58 | Cc1cc(C(C)(C)C)c(O)c(C(C)(C)C)c1 | 24.4 µM (active) and 48.6 µM (active)
59 | CCN(CC)CCOC(=O)c1ccc(N)cc1 | inactive
60 | CN(C)C(=O)Nc1ccc(Cl)c(Cl)c1 | inactive
61 | Cc1cc(=O)oc2cc(O)ccc12 | inactive
62 | CCCCCCCC(=O)OC | inactive
63 | c1ccc2scnc2c1 | inactive
